ChEMBL document CHEMBL1201862, “PubChem BioAssay data set” (2004)
Several values for one entry are separate records, joined by “and”; a condition that tells them apart may be missing. Equal entries are not always repeated. In all, about 400,000 compounds went through this assay and about 2,100 (0.53%) were called active. Inconclusive results (about 14%) are left out. How the calls were made is not given here. The sample as a whole holds a higher share of actives than the screen did.

Each molecule was assayed against Ataxin-2 (Homo sapiens) (UniProt Q99700) (assay: qHTS for Inhibitors of ATXN expression.).
Chain of Ataxin-2 (Homo sapiens) (Q99700 whole entry): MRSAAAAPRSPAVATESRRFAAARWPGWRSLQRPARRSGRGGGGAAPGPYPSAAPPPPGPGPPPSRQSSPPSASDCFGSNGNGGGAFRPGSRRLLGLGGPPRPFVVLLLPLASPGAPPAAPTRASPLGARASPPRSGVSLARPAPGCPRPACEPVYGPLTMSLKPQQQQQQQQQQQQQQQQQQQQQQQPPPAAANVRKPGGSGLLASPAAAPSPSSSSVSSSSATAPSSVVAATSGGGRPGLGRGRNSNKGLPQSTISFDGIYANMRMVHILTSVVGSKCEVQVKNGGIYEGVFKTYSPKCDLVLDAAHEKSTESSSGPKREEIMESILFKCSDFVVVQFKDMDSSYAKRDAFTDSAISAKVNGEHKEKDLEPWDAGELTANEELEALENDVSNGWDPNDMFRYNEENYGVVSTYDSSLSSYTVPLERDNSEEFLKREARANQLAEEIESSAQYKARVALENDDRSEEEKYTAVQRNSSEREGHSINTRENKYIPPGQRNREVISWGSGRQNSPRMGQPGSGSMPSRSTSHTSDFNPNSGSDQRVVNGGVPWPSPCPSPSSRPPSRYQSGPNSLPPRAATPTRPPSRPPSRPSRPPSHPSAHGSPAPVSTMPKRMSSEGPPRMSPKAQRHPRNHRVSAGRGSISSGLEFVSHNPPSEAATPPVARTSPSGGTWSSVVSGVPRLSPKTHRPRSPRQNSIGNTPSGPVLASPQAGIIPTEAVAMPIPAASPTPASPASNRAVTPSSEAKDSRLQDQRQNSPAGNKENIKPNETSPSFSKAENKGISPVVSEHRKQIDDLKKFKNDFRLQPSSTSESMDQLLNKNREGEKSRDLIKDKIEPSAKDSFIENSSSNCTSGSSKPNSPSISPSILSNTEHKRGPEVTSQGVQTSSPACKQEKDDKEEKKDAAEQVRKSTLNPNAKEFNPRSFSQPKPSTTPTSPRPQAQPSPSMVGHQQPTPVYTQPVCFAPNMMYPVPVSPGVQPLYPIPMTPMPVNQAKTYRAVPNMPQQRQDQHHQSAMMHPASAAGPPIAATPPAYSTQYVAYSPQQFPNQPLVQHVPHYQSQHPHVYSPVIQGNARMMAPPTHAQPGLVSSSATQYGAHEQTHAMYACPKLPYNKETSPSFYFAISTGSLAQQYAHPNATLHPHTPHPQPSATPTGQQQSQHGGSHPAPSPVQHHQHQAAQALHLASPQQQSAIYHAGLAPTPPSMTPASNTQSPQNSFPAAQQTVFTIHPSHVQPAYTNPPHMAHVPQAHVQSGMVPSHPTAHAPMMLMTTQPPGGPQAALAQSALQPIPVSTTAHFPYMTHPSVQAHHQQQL
Type: functional

SMILES	Potency
COc1ccc(C(=O)c2sc3nc(C)cc(-c4cccs4)c3c2N)cc1OC	inactive
COc1ccccc1C1C=C(c2ccc(C(C)C)cc2)Nc2nnnn21 (configuration not stated)	inactive
Cc1cc(C)n(CCC(=O)Nc2cccc(F)c2)n1	inactive
Cc1nc2nc(-c3ccccc3)cn2nc1C	inactive
CCOC(=O)C1(CCOC)CCCCC1=O (configuration not stated)	inactive
COc1ccccc1NS(=O)(=O)c1cccc(NC(=O)c2[nH]c(C)c(C(C)=O)c2C)c1	inactive
Cc1ccc(C)c(-n2c(N)c(C#N)c3nc4ccccc4nc32)c1	inactive
COC(=O)CCC(=O)N1CCCC(N2CCN(c3cccc(C(F)(F)F)c3)CC2)C1 (configuration not stated)	inactive
O=C(N/N=C/c1ccc(-c2ccc([N+](=O)[O-])cc2)o1)C(O)c1ccccc1 (configuration not stated)	inactive
CC1C/C(=C/c2ccccn2)C(=O)/C(=C/c2ccccn2)C1 (configuration not stated)	11.9 µM (active)
CS(=O)(=O)c1ccc(C(=O)NNC(=O)c2ccccc2-n2cccc2)cc1	inactive
CN(C)CC1CCC/C(=C\c2ccc(OC(=O)/C=C/c3ccccc3)cc2)C1=O (configuration not stated)	35.5 µM (active)
COc1cccc2cc(C(=O)NCc3ccc(Cl)cc3)c(=O)oc12	inactive
O=[N+]([O-])c1ccc(S(=O)(=O)c2ccccc2)nc1	5.62 µM (active)
COc1ccc(CNc2nc(C)cc(C)c2C#N)cc1	inactive
COCC(=O)Nc1nc2n(n1)C(c1ccc(Cl)cc1)CC(c1ccc(OC)cc1)N2 (configuration not stated)	inactive
Cc1c(Cc2ccccc2)c(=O)oc2c(C)c(OCC(=O)Nc3ccc(C#N)cc3)ccc12	inactive
Cc1ccc(O)c(C(=O)c2cc(C#N)c(=O)n(-c3nccs3)c2)c1	inactive
CC(C)C[C@H](NC(=O)c1[nH]cnc1C(=O)N[C@@H](C)c1ccccc1)C(=O)OCc1ccccc1	35.5 µM (active)
CCOc1ccc2nc(C)cc(Nc3cccc([N+](=O)[O-])c3)c2c1	39.8 µM (active)
Cc1cc(C)c(C#N)c(SCc2ccc(F)cc2)n1	inactive
O=C1c2cccc3c([N+](=O)[O-])ccc(c23)C(=O)N1c1ccc(Cl)cn1	inactive
CCc1cc(=O)oc2c(C)c3c(cc12)CN(CCc1ccccc1)CO3	inactive
Cc1cccn2c(=O)c3cc(C(=O)NC(C)C)c(=N)n(Cc4ccncc4)c3nc12	inactive
CCc1cc(CNC(=O)CC2C(=O)NCCN2Cc2ccc(-c3ccccc3)cc2)on1 (configuration not stated)	35.5 µM (active)
CN(C)c1ccc(/C=c2\c3cc([N+](=O)[O-])ccc3n3c2cc(-c2ccccc2)[n+]3C)cc1	31.6 µM (active)

SMILES	Potency
CCOc1ccc2nc(N3CCCN(C(=O)Nc4ccccc4C)CC3)c(C#N)cc2c1	inactive
O=C(Oc1c(CN2CCOCC2)cc(Cl)c2cccnc12)c1ccccc1F	inactive
Cc1c(-c2ccccc2)cnc2c(C)cccc12	inactive
CC(O)CNc1nc(NCc2ccccc2)c2cnn(C)c2n1 (configuration not stated)	inactive
N#Cc1nc(/C=C/c2ccc(F)cc2)oc1N1CCCCCC1	inactive
Cc1cccn2c(=O)c3cc(C(=O)NC(C)c4ccccc4)c(=N)n(CCCO)c3nc12 (configuration not stated)	inactive
COc1ccc(O)c(/C=N/NC(=O)CCC(=O)Nc2ccc(F)cc2)c1	inactive
CCOc1ccc(CNCc2c(C(=O)O)n(Cc3ccc(C)cc3)c3cc(C)ccc23)cc1	25.1 µM (active)
CCOCCCn1c(=N)c(C(=O)NC(C)c2ccccc2)cc2c(=O)n3cc(C)ccc3nc21 (configuration not stated)	inactive
CCN(CC)c1ccc2cc(-c3nc4ccccc4[nH]3)c(=O)oc2c1	inactive
CCCN1CCN(c2ncnc3sc(C(=O)Nc4ccc(C(C)C)cc4)c(C)c23)CC1	31.6 µM (active)
O=C1OCCN1C(=O)[C@H]1[C@H](c2ccc(Cl)cc2)C(c2ccccc2)=NN1c1ccc(Br)cc1	inactive
Cn1cc(/C=C/c2cc[n+](C)cc2)c2cc(F)ccc21	inactive
Cc1cc(NCCCCO)n2c(nc3ccccc32)c1C#N	inactive
O=C(Nc1nc2n(n1)C(c1ccccc1)C=C(c1ccccc1)N2)c1ccccc1 (configuration not stated)	inactive
COc1ccc(OCc2nc3ccccc3n2C(C)C)cc1	inactive
CN(CC(=O)Nc1ccccc1Cl)C(=O)COC(=O)c1nc(Cl)c(Cl)c(Cl)c1Cl	28.2 µM (active)
COc1ccc(S(=O)(=O)N2CCOCC2)cc1NC(=O)COC(=O)c1oc2ccccc2c1C	inactive
NC(=O)c1nsc(C(=O)N(c2ccccc2F)C(C(=O)NCc2ccccc2)c2ccc(O)cc2)c1N (configuration not stated)	inactive
CCN1/C(=C/c2ccc3cc(C)ccc3[n+]2C)Sc2ccc3sccc3c21	17.8 µM (active)
Oc1ccccc1/C=N/n1c(S)nnc1-c1ccccc1	inactive
CCOCCn1c(CN2CCCC(C)C2)nc2c1c(=O)n(C)c(=O)n2C (configuration not stated)	inactive
Oc1c(C(Nc2cccc(C(F)(F)F)c2)c2ccncc2)ccc2cccnc12 (configuration not stated)	inactive
COc1cccc(CNC(=O)c2cc(S(=O)(=O)N3CCCC3)cn2C)c1	inactive
CCN(CC)c1ccc(C=C(c2nnnn2-c2ccccc2)c2nnnn2-c2ccccc2)cc1	inactive
CC(=O)Oc1cc2oc(=O)cc(C)c2cc1Cl	inactive

SMILES	Potency
COCc1cc(C)nc2sc(C(=O)Nc3ccccc3C)c(N)c12	inactive
Cn1cc(/C=N/NC(=O)c2cc3cc(Br)ccc3o2)c2ccccc21	inactive
CCCn1c(=O)c(C(=O)Nc2ccccc2C)c(O)c2ccccc21	inactive
COc1cccc(/C=N/NC(=O)c2ccc(=O)n(C)c2)c1O	inactive
CN1C(=O)/C(=N\CCc2ccccc2)c2c3ccccc3c(O)c3cccc1c23	inactive
O=C1C=C(NCCc2ccccc2)C2(CCCCC2)O1	inactive
C[C@H](CO)N1C[C@H](C)[C@@H](CN(C)C(=O)Nc2ccc3c(c2)OCO3)Oc2c(NC(=O)Nc3ccc(C(F)(F)F)cc3)cccc2C1=O	22.4 µM (active)
CCc1nnc(NC(=O)c2ccc(S(=O)(=O)N(CCOC)CCOC)cc2)s1	inactive
C/C(=N\NC(=O)c1c[nH]c2ccccc12)c1ccccn1	inactive
CCCNC(=O)c1nnsc1[S+]([O-])c1ccc(Cl)cc1 (configuration not stated)	6.7 µM (active)
CCCCc1c(-c2cccc(Br)c2)ncn1CCc1ccccc1OC	28.2 µM (active)
N#Cc1c2ccc(OCC(N)=O)cc2n2ccccc12	inactive
CC(C(=O)N1CCCCCC1)c1ccc([N+](=O)[O-])cc1 (configuration not stated)	inactive
O=C(COc1ccc2ccc(=O)oc2c1)OCc1ccccc1	inactive
COc1ccc(C(=O)OCC(=O)N2CCOCC2)cc1S(=O)(=O)N1CCOCC1	inactive
CCOC(=O)C(C)Sc1cnccn1 (configuration not stated)	inactive
Clc1cccc(CSc2ccc(-c3ccco3)nn2)c1	inactive
COC(C/C=C/C(=O)[C@H](C)OCc1ccccc1)OC	39.8 µM (active)
CC(C)CCN1C(=O)c2cccc3c(N)ccc(c23)C1=O	inactive
COc1ccc(-c2csc(NC(=O)CCNC(=O)c3ccco3)n2)cc1OC	inactive
Cc1cccc(OCC(O)Cn2c(=N)n(CCN3CCCCC3)c3ccccc32)c1 (configuration not stated)	39.8 µM (active)
CC1(C)C/C(=N\O)C(C(O)c2cccc([N+](=O)[O-])c2)C(C)(C)N1 (configuration not stated)	inactive
COCCNc1nc(NCCOc2ccccc2)c2sc(-c3ccccc3)cc2n1	25.1 µM (active)
Cc1nnc(SC(=O)N2c3ccccc3Sc3ccccc32)s1	25.1 µM (active)
Nc1nc(N)c2cc(CNc3ccc(Cl)c(Cl)c3)ccc2n1	11.2 µM (active)
Fc1cccc(Cc2c(-c3ccco3)nc3ccc(Br)cn23)c1	39.8 µM (active)

SMILES	Potency
CCN(CC)Cc1c(O)c(Cl)cc2c(C)c(C)c(=O)oc12	inactive
Cc1cc2nc3c(=O)n(C4CCCCC4)c(=O)[nH]c3nc2cc1N	inactive
CSC1=NCCN1S(=O)(=O)c1ccc(F)cc1	inactive
CCOC(=O)c1c(C)[nH]c(C)c1C(=O)COC(=O)c1ccc(S(=O)(=O)C(F)F)cc1	inactive
Cc1ccc(C(=O)NCCc2ccccc2)cc1N1CCCC1=O	inactive
CC(=O)Nc1ccc(CNc2nc(NCCN(C)C)nc3cc(-c4ccccc4)sc23)cc1	31.6 µM (active)
Cc1ccc(NS(=O)(=O)c2ccc(C(=O)N3CCN(c4ncccn4)CC3)cc2)cc1	inactive
CCOC(=O)/C(C#N)=C(C)/C=C1\Sc2ccccc2N1CC	inactive
COc1ccc(-c2cc(C(F)(F)F)c3c(N)c(C(=O)NCCSC)sc3n2)cc1	inactive
O=C(NC(c1ccc(Cl)cc1)c1cccnc1)C1CCN(CCOc2ccc(Cl)cc2Cl)CC1 (configuration not stated)	39.8 µM (active)
O=C(Nc1nc2n(n1)C(c1ccc(Cl)cc1)C=C(c1ccccc1)N2)c1ccco1 (configuration not stated)	inactive
CCN(CC)c1ccc(/C=C(\C#N)c2ccccn2)cc1	inactive
CCO[C@H]1OC(C(=O)N2CCN(Cc3ccc4c(c3)OCO4)CC2)=C[C@@H](c2ccc(C(F)(F)F)cc2)[C@@H]1CCCO	35.5 µM (active)
Clc1cccc(N2CCN(c3ncnc4c3nc3n4CCCCC3)CC2)c1	14.1 µM (active)
COc1ccc(C(=O)c2sc3nc4c(c(C(F)(F)F)c3c2N)CN(C(C)=O)CC4)cc1OC	inactive
O=S(=O)(c1ccc(Cl)c(C(F)(F)F)c1)N1CCN(c2ccccn2)CC1	inactive
CCOCCCn1c(=N)c(C(=O)NCCN2CCOCC2)cc2c(=O)n3cccc(C)c3nc21	inactive
COc1ccc(CC(=O)NC2CCCc3ccccc32)cc1 (configuration not stated)	inactive
Cc1ccc(C(=O)Nc2nc(C(N)Cc3ccc(C(F)(F)F)cc3)cs2)cc1 (configuration not stated)	39.8 µM (active)
O=C(Nc1cccc(NC(=O)c2cc([N+](=O)[O-])ccc2Cl)n1)c1cc([N+](=O)[O-])ccc1Cl	22.4 µM (active)
CCC(=O)NC(=S)Nc1ccc(S(=O)(=O)NC2CCCCC2)cc1	inactive
CCOC(=O)c1cc2ccc(OC(=O)c3ccco3)cc2oc1=O	inactive
O=C1c2c(O)ccc(O)c2C(=O)c2c(NCCNCCO)ccc(NCCNCCO)c21	2.99 µM (active) and 20 µM (active)
Cc1ccc2nc(Cl)c(CNCc3ccccc3)cc2c1	inactive
